According to the supplement of paper PMC8975748:
Counter-ions that a name gives are not always drawn. ± gives the standard deviation of the averaged measurements.

Key:
[1] = test system: Saccharomyces cerevisiae BY4741 SeMeCo community; assay: mean cell size (pixel area) (pixels); higher = larger cells; details: 10 µM; 24 h; SM minimal medium
In short: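 The test system was a fluorescent Saccharomyces cerevisiae BY4741 community with four plasmids, each restoring one auxotrophy and carrying a fluorescent marker. Cells were grown for 24 h in SM medium with drug at a final 10 µM in 384-well plates, then fixed with paraformaldehyde and imaged by automated confocal microscopy for Harmony analysis of mean cell pixel area per well. Values represent the average of 3 replicates. Same SeMeCo high-content imaging drug screen: Selleck FDA-approved drugs at 10 µM, 24 h in SM medium, 384-well plates, 3 replicates.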

[2] = test system: Saccharomyces cerevisiae BY4741 SeMeCo community; assay: z-score of subpopulation abundance vs DMSO median, subpopulation auxotrophic for M; higher = larger share of this subpopulation than in DMSO controls; details: 10 µM; 24 h; SM minimal medium; subpopulation (auxotrophy): M
In short: (§1)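 Automated confocal microscopy of paraformaldehyde-fixed cells was used to follow a Saccharomyces cerevisiae BY4741 community carrying four plasmids, each restoring one auxotrophy and encoding a distinct fluorescent protein. The community was pre-grown overnight to OD600 1.0, diluted to 0.3, and added at 70 µl to 384-well plates acoustically predosed with library drugs (10 µM final) for 24 h of growth in minimal SM medium. Single-auxotroph fluorescent strains set thresholds and autofluorescence correction, and each subpopulation's abundance was scored as a z-score against the vehicle-well median.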

[3] = test system: Saccharomyces cerevisiae BY4741 SeMeCo community; assay: z-score of subpopulation abundance vs DMSO median, subpopulation auxotrophic for L; higher = larger share of this subpopulation than in DMSO controls; details: 10 µM; 24 h; SM minimal medium; subpopulation (auxotrophy): L
In short: as §1

[4] = test system: Saccharomyces cerevisiae BY4741 SeMeCo community; assay: z-score of subpopulation abundance vs DMSO median, subpopulation auxotrophic for U; higher = larger share of this subpopulation than in DMSO controls; details: 10 µM; 24 h; SM minimal medium; subpopulation (auxotrophy): U
In short: as §1

[5] = test system: Saccharomyces cerevisiae BY4741 SeMeCo community; assay: z-score of subpopulation abundance vs DMSO median, subpopulation auxotrophic for H; higher = larger share of this subpopulation than in DMSO controls; details: 10 µM; 24 h; SM minimal medium; subpopulation (auxotrophy): H
In short: as §1

[6] = test system: Saccharomyces cerevisiae BY4741 SeMeCo community; assay: z-score of subpopulation abundance vs DMSO median, subpopulation auxotrophic for LU; higher = larger share of this subpopulation than in DMSO controls; details: 10 µM; 24 h; SM minimal medium; subpopulation (auxotrophy): LU
In short: as §1

[7] = test system: Saccharomyces cerevisiae BY4741 SeMeCo community; assay: z-score of subpopulation abundance vs DMSO median, subpopulation auxotrophic for LM; higher = larger share of this subpopulation than in DMSO controls; details: 10 µM; 24 h; SM minimal medium; subpopulation (auxotrophy): LM
In short: as §1

[8] = test system: Saccharomyces cerevisiae BY4741 SeMeCo community; assay: z-score of subpopulation abundance vs DMSO median, subpopulation auxotrophic for HM; higher = larger share of this subpopulation than in DMSO controls; details: 10 µM; 24 h; SM minimal medium; subpopulation (auxotrophy): HM
In short: as §1

[9] = test system: Saccharomyces cerevisiae BY4741 SeMeCo community; assay: z-score of subpopulation abundance vs DMSO median, subpopulation auxotrophic for HU; higher = larger share of this subpopulation than in DMSO controls; details: 10 µM; 24 h; SM minimal medium; subpopulation (auxotrophy): HU
In short: as §1

[10] = test system: Saccharomyces cerevisiae BY4741 SeMeCo community; assay: z-score of subpopulation abundance vs DMSO median, subpopulation auxotrophic for UM; higher = larger share of this subpopulation than in DMSO controls; details: 10 µM; 24 h; SM minimal medium; subpopulation (auxotrophy): UM
In short: as §1

[11] = test system: Saccharomyces cerevisiae BY4741 SeMeCo community; assay: z-score of subpopulation abundance vs DMSO median, subpopulation auxotrophic for HL; higher = larger share of this subpopulation than in DMSO controls; details: 10 µM; 24 h; SM minimal medium; subpopulation (auxotrophy): HL
In short: as §1

[12] = test system: Saccharomyces cerevisiae BY4741 SeMeCo community; assay: z-score of subpopulation abundance vs DMSO median, subpopulation auxotrophic for HLU; higher = larger share of this subpopulation than in DMSO controls; details: 10 µM; 24 h; SM minimal medium; subpopulation (auxotrophy): HLU
In short: as §1

[13] = test system: Saccharomyces cerevisiae BY4741 SeMeCo community; assay: z-score of subpopulation abundance vs DMSO median, subpopulation auxotrophic for HLM; higher = larger share of this subpopulation than in DMSO controls; details: 10 µM; 24 h; SM minimal medium; subpopulation (auxotrophy): HLM
In short: as §1

[14] = test system: Saccharomyces cerevisiae BY4741 SeMeCo community; assay: z-score of subpopulation abundance vs DMSO median, subpopulation auxotrophic for HUM; higher = larger share of this subpopulation than in DMSO controls; details: 10 µM; 24 h; SM minimal medium; subpopulation (auxotrophy): HUM
In short: as §1

[15] = test system: Saccharomyces cerevisiae BY4741 SeMeCo community; assay: z-score of subpopulation abundance vs DMSO median, subpopulation auxotrophic for LUM; higher = larger share of this subpopulation than in DMSO controls; details: 10 µM; 24 h; SM minimal medium; subpopulation (auxotrophy): LUM
In short: as §1

[16] = test system: Saccharomyces cerevisiae BY4741 SeMeCo community; assay: z-score of prototroph abundance vs DMSO median; higher = larger share of this subpopulation than in DMSO controls; details: 10 µM; 24 h; SM minimal medium; subpopulation (auxotrophy): Prototroph
In short: as §1

[17] = test system: Saccharomyces cerevisiae BY4741 SeMeCo community; assay: z-score of subpopulation abundance vs DMSO median, subpopulation auxotrophic for HLUM; higher = larger share of this subpopulation than in DMSO controls; details: 10 µM; 24 h; SM minimal medium; subpopulation (auxotrophy): HLUM
In short: as §1

SMILES | mean cell size [1] | z-score of subpopulation abundance [2] | z-score of subpopulation abundance [3] | z-score of subpopulation abundance [4] | z-score of subpopulation abundance [5] | z-score of subpopulation abundance [6] | z-score of subpopulation abundance [7] | z-score of subpopulation abundance [8] | z-score of subpopulation abundance [9] | z-score of subpopulation abundance [10] | z-score of subpopulation abundance [11] | z-score of subpopulation abundance [12] | z-score of subpopulation abundance [13] | z-score of subpopulation abundance [14] | z-score of subpopulation abundance [15] | z-score of prototroph abundance [16] | z-score of subpopulation abundance [17]
CCOc1ccc(NC(C)=O)cc1 [Phenacetin] | 12.6 ± 0.17 | 0.1 | -0.65 | 0.86 | 0.23 | 0.1 | -1.19 | 0.08 | 0.77 | 0.96 | -0.01 | 0.79 | 0.8 | 1.17 | -0.17 | – | –
Clc1ccc(C(Cn2ccnc2)OCc2ccsc2Cl)c(Cl)c1 (stereo not drawn) [Tioconazole] | 12.1 ± 0.12 | -0.92 | -2.45 | 1.22 | 19.7 | -0.51 | -1.99 | – | 10.2 | – | 6.06 | 3.35 | 20 | 3.39 | 4.03 | -7.82 | 15.6
O=c1c(-c2ccc(O)cc2)coc2c([C@@H]3O[C@H](CO)[C@@H](O)[C@H](O)[C@H]3O)c(O)ccc12 [Puerarin] | 12.55 ± 0.11 | 0.72 | -0.61 | 0.36 | 0.2 | -0.47 | -0.04 | – | 0.41 | 0.39 | 0.23 | 0.12 | 1.18 | -0.25 | -1.14 | -0.2 | -0.33
Cc1nc(NC(=O)N2CCC[C@H]2C(N)=O)sc1-c1ccnc(C(C)(C)C(F)(F)F)c1 [Alpelisib (BYL719)] | 12.6 ± 0.23 | -0.14 | -1.04 | 0.93 | 0.36 | 0.28 | -1.01 | – | 0.49 | 0.25 | -0.35 | -0.75 | -0.12 | 0.48 | -0.87 | -0.14 | -0.78
O=C(CCCN1CCC(O)(c2ccc(Cl)cc2)CC1)c1ccc(F)cc1 [Haloperidol] | 12.4 ± 0.2 | -0.16 | 0.68 | -0.4 | -0.68 | -0.75 | 0.48 | – | -0.95 | -0.69 | 0.01 | 0.13 | -0.12 | -0.8 | -0.06 | – | 0.12
Cc1ccccc1C(OCCN(C)C)c1ccccc1 (stereo not drawn) [Orphenadrine Citrate] | 12.2 ± 0.14 | -0.02 | -0.09 | 0.9 | -0.33 | 0.36 | -0.43 | -0.64 | 0.14 | 0.14 | – | 0.33 | -0.97 | -0.13 | – | – | –
Nc1ccc(S(=O)(=O)Nc2ccccn2)cc1 [Sulfapyridine] | 12.2 ± 0.13 | 0.24 | -0.23 | – | – | -0.25 | -0.18 | -0.46 | -0.55 | -0.75 | -0.68 | -0.45 | -0.9 | -0.97 | -0.73 | 0.95 | –
CN1C(C(=O)Nc2ccccn2)=C(O)c2sc(Cl)cc2S1(=O)=O [Lornoxicam] | 12.1 ± 0.13 | -0.04 | -0.14 | 0.67 | – | -0.21 | -0.22 | – | 0.59 | – | -0.56 | -0.19 | 0.08 | -0.27 | 0.46 | -0.29 | -0.1
CC[C@@H]1C(=O)OC[C@@H]1Cc1cncn1C [Pilocarpine HCl] | 12.7 ± 0.26 | 0.65 | 0.16 | -0.55 | 0.8 | -0.22 | 0.75 | 0.01 | -0.93 | -0.51 | -0.15 | -0.93 | -0.18 | -1.4 | -0.76 | 0.73 | –
C[C@H](Nc1ncnc2nc[nH]c12)c1cc2cccc(Cl)c2c(=O)n1-c1ccccc1 [Duvelisib (IPI-145, INK1197)] | 12.37 ± 0.1 | -0.39 | 1.3 | 0.89 | 0.93 | 1.28 | 0.42 | -0.47 | -0.03 | -0.3 | 0.33 | 0.95 | 0.18 | -0.67 | 0.56 | -0.55 | –
COc1cc2c(cc1OC)C(=O)C(CC1CCN(Cc3ccccc3)CC1)C2 (stereo not drawn) [Donepezil] | 12.14 ± 0.068 | 1.61 | 0.86 | -1.17 | -0.21 | 0.06 | 0.51 | 0.52 | -0.92 | -0.49 | – | -0.33 | -0.14 | -0.13 | 0.47 | -0.18 | –
CCCN1C[C@H](C)[C@@H](O)[C@](C)(O)[C@@H](CC)OC(=O)[C@H](C)[C@@H](O[C@H]2C[C@@](C)(OC)[C@@H](O)[C@H](C)O2)[C@H](C)[C@@H](O[C@@H]2O[C@H](C)C[C@H](N(C)C)[C@H]2O)[C@](C)(O)C[C@H]1C [Gamithromycin] | 12.3 ± 0.13 | -0.59 | 0.42 | -0.04 | 2.25 | -0.16 | 0.13 | 0.24 | -0.26 | -0.02 | 0.97 | 0.75 | -0.18 | 0.28 | -0.04 | -0.29 | –
C=CC[C@@H]1/C=C(\C)C[C@H](C)C[C@H](OC)[C@H]2O[C@@](O)(C(=O)C(=O)N3CCCC[C@H]3C(=O)O[C@H](/C(C)=C/[C@@H]3CC[C@@H](O)[C@H](OC)C3)[C@H](C)[C@@H](O)CC1=O)[C@H](C)C[C@@H]2OC [Tacrolimus (FK506)] | 12.02 ± 0.1 | 2.07 | 0.71 | -0.41 | 1.87 | -1.01 | 0.93 | 1.61 | 1.08 | 1.02 | 1.89 | 1.27 | 1.8 | 1.84 | 1.93 | -1.63 | –
Cn1c(=O)c2c(ncn2CC(O)CO)n(C)c1=O (stereo not drawn) [Dyphylline] | 12.55 ± 0.12 | -1.07 | -0.69 | 0.26 | -0.64 | -0.11 | -0.74 | – | -0.83 | -0.61 | -0.71 | -0.29 | -0.91 | -1.32 | -1.44 | 1.12 | -0.64
